Measured values reported in the supplement of paper PMC11417369.
Over roughly 25,000 sequences, “ln(normalized median fluorescence intensity)” has its median near 9.3; the highest 2% begin near 10. For the sample, the highest values were picked, then their nearest neighbours and some sequences at random.

test system: PF3D7_0420300 AP2 domain 1 (GST-tagged); assay: gcPBM binding intensity (ln(normalized median fluorescence intensity)); higher = stronger DNA binding
Procedure, shortened: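 An Agilent 4 × 180k array of primer-extended double-stranded 36-bp intergenic genomic probes, with negative controls, was incubated for 1 h with GST-tagged P. falciparum DNA-binding domains expressed in E. coli. Alexa488 anti-GST antibody detected bound protein, scanned at 488 nm. Binding intensity is the highest Masliner-normalised natural-log median intensity across replicate spots of either probe orientation.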

First: ATGTGATGTTATATATGTACTTATTTTTTAATAAGG [XGTACX_site1786]
Second: TGTTGTAAATTAAAGACATGCACGTGAGAAAATATA [TGCATGCA_site285]
The “gcPBM binding intensity (ln)” value of the first is lower: 9.25 for the first, 9.51 for the second.

Going from “TCAAATTTAATCATAACACACATTCACATATGAATT [CACACA_site3199]” to “GTAGTCCAAAAAAAGCGTACACAGAAAAAAAAAAAA [XGTACX_site4273]”, the “gcPBM binding intensity (ln)” value falls from 9.16 to 9.14.

Going from “ATTTTTTGGAAAAGAAGTACAATGGATTTATACGTT [XGTACX_site891]” to “TTTTTTTTTTTTTTTTTTTTACCCCTTTTTCAAAAA [CACACA_negctrl_site1524]”, the “gcPBM binding intensity (ln)” value falls from 9.09 to 8.39.

Compared with “AGGATATATAATTAAGTGCATTAATTCAAAATAAAA [GTGCAC_site9702]”, “TTTTGTCTTATATGTTGTACAACGTAAACAAAAAAA [XGTACX_site4412]” is lower in “gcPBM binding intensity (ln)” value: 9.17 for the first, 8.84 for the second.

Compared with “TTTTAAGAATAAAATTGTACACATACATGTGTTCGC [XGTACX_site438]”, “TATATACCTATATACACACACATATATAAATAAATA [CACACA_site7341]” is higher in “gcPBM binding intensity (ln)” value: 9.09 for the first, 9.86 for the second.

Compared with “AAAAAAAAAAAAAGTACACACATACCTATAAATATA [CACACA_site6937]”, “TACCTATACCTATACACACACACACGGAAATAAATA [CACACA_site6750]” is higher in “gcPBM binding intensity (ln)” value: 9.8 for the first, 10.3 for the second.

First: TACCTATAAAAGTACACACACACACGGATATAAATA [CACACA_site6569]
Second: CAAAAAAAGTTATACACACACACACGGATATAAATA [CACACA_site6619]
The “gcPBM binding intensity (ln)” value of the first is higher: 10.3 for the first, 10.1 for the second.

First: TATACCTATAAATACACACACATATAAATAAATATA [CACACA_site6153]
Second: TATTGTATGGTAGGATATGATGTTATTTGTTATAAT [CACACA_negctrl_site202]
The “gcPBM binding intensity (ln)” value of the first is higher: 9.99 for the first, 9.45 for the second.

Compared with “TATATATATATATATATATATATATATATATATATT [CACACA_negctrl_site1440]”, “CTGAATGTATATATTTGTACATATATATATATATAT [XGTACX_site5557]” is higher in “gcPBM binding intensity (ln)” value: 8.8 for the first, 9.16 for the second.

Going from “TTTTTTTTTTTTTGTAGTACATTATGTATATTTTTA [XGTACX_site7810]” to “TATATATATTTATGCACACAAAATATATTATATAAT [CACACA_site5955]”, the “gcPBM binding intensity (ln)” value rises from 9.23 to 9.27.

Compared with “TACAGACATAGACACACACACACGCATAAAAAAAAA [CACACA_site6820]”, “AAATTTGGCAGACACACACACACACGCACACGCACA [CACACA_site6423]” is higher in “gcPBM binding intensity (ln)” value: 10.1 for the first, 10.3 for the second.

Compared with “TTTATTTTATCATTTGCACACGCACCCAGACATAAA [CACACA_site4347]”, “AGCACGCACAGACACACACACATATTTATATTTATA [CACACA_site6291]” is higher in “gcPBM binding intensity (ln)” value: 9.39 for the first, 9.94 for the second.

Compared with “ATTTGGCATAGACACACACACACACGCACGCACATA [CACACA_site6424]”, “CAGACGCACGTATTTGCACACATTGCCACGTAATTA [CACACA_site3349]” is lower in “gcPBM binding intensity (ln)” value: 10.4 for the first, 9.42 for the second.

Compared with “TTTATATTATTTTAAACATGCACAAGTATAATTTAT [TGCATGCA_site233]”, “ATATGTATAAAAATCCGTACATAAGTGTGCGTATAT [XGTACX_site4376]” is higher in “gcPBM binding intensity (ln)” value: 8.97 for the first, 9.32 for the second.

Compared with “TATTTATAATTATAATAATATATATATATATATATA [TGCATGCA_negctrl_site173]”, “AGAAATACAAAATAAATATAAGAAACAAAATATTTA [CACACA_negctrl_site780]” is higher in “gcPBM binding intensity (ln)” value: 8.83 for the first, 9.42 for the second.

Compared with “AATGACAACCTTGTCACACATATATATATATATATA [CACACA_site5977]”, “TCTATATAGATTTGCACACATAAAAATGCTTATATA [CACACA_site2389]” is higher in “gcPBM binding intensity (ln)” value: 9.17 for the first, 9.27 for the second.

Going from “TTGTTCCACAAAAATTTAGTCAAAAAAAAATAAAAA [TGCATGCA_negctrl_site546]” to “TATATATACACACACACATGCATGCCGATATATATA [TGCATGCA_site29]”, the “gcPBM binding intensity (ln)” value rises from 8.79 to 10.2.

Going from “TATATATATATATATACATGCATACATATACATACA [TGCATGCA_site897]” to “TATATATATATACATACATGCATATATATATATATA [TGCATGCA_site513]”, the “gcPBM binding intensity (ln)” value falls from 9.14 to 9.

Compared with “AATATATATATATATACACACACACCGATATATATA [CACACA_site8158]”, “CAAAAAAACAAACACACACACACACCGATATATATA [CACACA_site9218]” is higher in “gcPBM binding intensity (ln)” value: 10.1 for the first, 10.2 for the second.

First: TATGTACAAATATGTACACACACACCGATATATATA [CACACA_site4487]
Second: GATATATATTAATATACACACACACCGATATATATA [CACACA_site8462]
The “gcPBM binding intensity (ln)” value of the first is lower: 9.96 for the first, 10 for the second.

First: AAAAAAAAAAAACACACACACAAAAAAAAATATATA [CACACA_site1105]
Second: AGAAAGAAAATATATACACACAAAAAAAAATATATA [CACACA_site1412]
The “gcPBM binding intensity (ln)” value of the first is higher: 10.1 for the first, 9.93 for the second.

“AAAGAAAGAAAGAATACACACACACCGATATATATA [CACACA_site9246]” and “TATATATATATATACACACACACACCGATATATATA [CACACA_site8813]” are the same in “gcPBM binding intensity (ln)” value: 10.2 for the first, 10.2 for the second.
